Bioassay records deposited in PubChem BioAssay by National Center for Advancing Translational Sciences (NCATS).
Most compounds without a hit are left out; they make up all but 6.1% or so of the library.
D3 ag – qHTS of D3 Dopamine Receptor Agonist: qHTS; D(3) dopamine receptor (Homo sapiens), P35462; D3R DiscoveRx beta-arrestin cells, luminescence, 90 min; max activation, %; 410,000 compounds, 0.58% hits; in the data active = max activation above about 30%; note: 0% is about no effect
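Agonist-mode cell screen: cells plated at 1500/well and incubated overnight at 37 °C, then exposed to library compounds for 90 min at 37 °C. Detection reagent was added for 30–60 min at room temperature, and luminescence was read.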
D3 antag – qHTS of D3 Dopamine Receptor Antagonist: qHTS | D(3) dopamine receptor (Homo sapiens), P35462 | D3R cells, DiscoveRx beta-arrestin luminescence, antagonist mode; hits give low values | max response, negative = inhibition, % | 360,000 compounds, 2.5% hits | AID 652054, 2013; in the data active = max response below about -50%; note: % is set by controls: 0 for no effect and ±100 for the full control effect
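Cells plated overnight at 1500 cells/well, then exposed to library compounds with dopamine controls for 90 minutes at 37 degrees C. DiscoveRx reagent added for 30–60 minutes at room temperature; luminescence read, quantitative HTS format.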
D1 antag – Antagonist of Human D 1 Dopamine Receptor: qHTS; D(1A) dopamine receptor (Homo sapiens), P21728; HEK293 TREx D1 cells, calcium flux, dopamine EC80; hits give low values; activity change, negative = inhibition, % at 10 µM; 360,000 compounds, 3.2% hits; AID 504652, 2011; in the data active = activity change below about -30%; note: % is set by controls: 0 for no effect and ±100 for the full control effect
Target sequence (P21728 whole entry, looked up): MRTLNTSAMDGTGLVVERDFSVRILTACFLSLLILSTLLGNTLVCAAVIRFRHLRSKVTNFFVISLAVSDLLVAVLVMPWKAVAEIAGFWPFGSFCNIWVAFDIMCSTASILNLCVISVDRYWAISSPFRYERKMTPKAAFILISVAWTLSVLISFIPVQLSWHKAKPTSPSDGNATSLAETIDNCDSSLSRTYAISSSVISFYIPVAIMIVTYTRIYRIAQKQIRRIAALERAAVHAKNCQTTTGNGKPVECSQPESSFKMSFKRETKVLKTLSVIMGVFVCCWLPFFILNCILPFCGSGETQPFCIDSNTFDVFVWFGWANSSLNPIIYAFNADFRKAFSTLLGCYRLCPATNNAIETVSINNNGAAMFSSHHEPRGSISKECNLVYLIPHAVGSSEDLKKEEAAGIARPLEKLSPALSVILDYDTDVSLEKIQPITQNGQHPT
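Using tetracycline-induced force-coupled D1 Hek293 cells and a calcium dye, signals were followed for 180 s after compound, then for 180 s after EC80 dopamine, to detect inhibitors.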
D1 PAM – Potentiators of Human D1 Dopamine Receptor: qHTS | 360,000 compounds, 0.036% hits | potentiation, % at 10 µM | D(1A) dopamine receptor (Homo sapiens), P21728 | HEK293 TREx D1 cells, calcium flux, dopamine EC20 potentiation; in the data active = potentiation above about 30%; note: 0% is about no effect
D1 agonist – Allosteric Agonists of the Human D1 Dopamine Receptor: qHTS; D(1A) dopamine receptor (Homo sapiens), P21728; HEK293 T-REx D1 cells, calcium flux, agonist mode; activation, % at 2 µM; 360,000 compounds, 1% hits; AID 504660, 2011; in the data active = activation above about 30%; note: 0% is about no effect
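Tetracycline-induced HEK293 TREx D1 cells, force-coupled to calcium signalling, were dye-loaded with a no-wash calcium kit. Compound was pin-added after a 10 s baseline. Fluorescence was read kinetically at 1 cycle/s for 180 s, with calcium rises flagged as agonism.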
Numbers without * were called inactive; u = inconclusive; x = not tested or not shown; ! = not confirmed by another sample.

SMILES	D3 ag	D3 antag	D1 antag	D1 PAM	D1 agonist
CCc1ccc(CN2C(=O)c3ccccc3C2C(=O)NC2CCCCCC2)cc1 (stereo unspecified)	5	x	-7	2	-2
Cc1ccc(Cl)cc1-c1cc(C(=O)Nc2ccc(F)cc2)[nH]n1	-18	-85*	x	x	x
CN1CC=C2C(C#N)=C(N)C(C#N)(C#N)C(CCc3ccccc3)C2C1 (stereo unspecified)	-3	-22	-62*	-9	8
CC(=O)c1ccc(NC(=O)Nc2ccncc2)cc1	3	9	x	-3	3
CN(C(=O)CSc1nncn1-c1ccccc1)C1CCS(=O)(=O)C1 (stereo unspecified)	-2	-54*	1	2	2
CC(C)n1nc(C(=O)OCC(=O)c2c[nH]c3ccccc23)c2ccccc2c1=O	59*	46	-2	5	1
Cc1cccc2sc(N(CCCN(C)C)C(=O)c3ccco3)nc12	-4	-13	-6	-4	8
CCCc1nc2oc3c(NCCN(C)C)ncnc3c2c2c1CCCC2	3	-54*	-12	-3	3
CCCN1Cc2cccc(C(=O)Nc3cccc(C(=O)OCC)c3)c2C1=O	-9	x	-9	-2	1
Cc1oc2cc3oc(=O)c(CCC(=O)NCCN4CCOCC4)c(C)c3cc2c1C	41*	9	-3	1	3
Cn1c(=O)c2c(nc(CN3CCN(Cc4ccccc4)CC3)n2Cc2cccc(Cl)c2)n(C)c1=O	-10	-51*	1	-14	40*
Cc1cc(C)c2oc(-c3cccc(NC(=O)c4ccc(-c5cccc([N+](=O)[O-])c5)o4)c3)nc2c1	1	x	-2	3	-1
CC1(Oc2ccc(-n3ccnc3)cc2)CCN(Cc2cccn2-c2nccs2)C1 (stereo unspecified)	56*	0	x	x	x
COC(=O)c1ccc(NC(=O)c2cccc(OC)c2)cc1	-2	20	-52*	-3	23
Cc1ccccc1OCC(=O)NNC(=S)NC(=O)c1ccccc1[N+](=O)[O-]	4	-9	-57*	-6	2
Cc1cc(N)c(NC2=CC(=O)CC(C)(C)C2)cc1C	2	-16	15	4	31*
O=C(COc1ccc(F)cc1)OCc1cc(=O)n2nc(C3CC3)sc2n1	-5	x	-12	-4	3
CCn1cc([N+](=O)[O-])c(C(=O)N2N=C(c3ccc(Cl)c(Cl)c3)CC2c2ccccc2O)n1 (stereo unspecified)	15	17	14	-1	9
COc1ccc(N(CC(=O)N2CCc3ccccc3C2)S(=O)(=O)c2ccc(C)cc2)cc1Cl	-3	x	3	-3	9
CCOc1cc(/C=C/C(=O)Nc2ccc(C(=O)NCCN(CC)CC)cc2)ccc1OCC(C)C	0	8	-41*	-11	5
Cc1cc2oc(C(=O)N(Cc3ccccc3)C3CCS(=O)(=O)C3)cc(=O)c2cc1C (stereo unspecified)	6	x	-7	3	0
COc1ccccc1N1CCN(S(=O)(=O)CCNC(=O)COc2ccc(C(C)C)cc2)CC1	11	x	-8	-1	3
Cc1cc(OCC(=O)Nc2ccncc2)c(C)cc1Br	-9	40	-33*	-12	20
Cc1nn(C(=O)c2ccc(Br)cc2)c(C)c1S(=O)(=O)N1CCOCC1	1	x	-8	-1	-1
Cc1ccc(Cl)cc1N1CCN(S(=O)(=O)c2ccc3c(c2)CC(=O)N3C)CC1	69*!	-14	-2	-3	6
SMILES	D3 ag	D3 antag	D1 antag	D1 PAM	D1 agonist
O=C(CSc1nc2cc3ccccc3cc2[nH]1)Nc1cccc(C(F)(F)F)c1	-15	x	3	-3	2
S=C(NCCc1ccccc1)Nc1ccc(Cl)cc1Cl	-1	6	-33*	-5	13
N=c1sccn1CC(=O)Nc1ccc(SC(F)F)cc1	-26	-10	-9	-5	46*
Cc1ccc(OCCN2CCN(C(=O)CCC(=O)Nc3nnc(C)s3)CC2)cc1	37*	-3	2	-4	2
COc1cccc(-c2c(C(=O)N/N=C/c3ccoc3)nnn2-c2nonc2N)c1	-11	-16	9	0	77*
CCN(Cc1ccccc1)S(=O)(=O)c1ccc2c(c1)CC(C)N2C(=O)C1CCC1 (stereo unspecified)	7	x	-8	0	9
COc1ccc(/C=C/c2ccccc2)cc1[C@H]1[C@@H]2C=CCC[C@@]2(C)C(=O)N1Cc1ccccc1	-34	-66*	7	4	3
Cc1onc(-c2ccccc2)c1C(=O)c1c[nH]c(C(=O)NCc2ccncc2)c1	2	4	-89*	-4	-1
O=C(Nc1cccc(C(=O)N2CCN(c3ccc(Cl)cc3)CC2)c1)c1nsc2ccccc12	7	x	-13	0	2
COc1ccc(-n2ccn(CC(=O)Nc3ccccc3C(F)(F)F)c(=O)c2=O)cc1OC	6	x	13	-1	-1
Cc1cccc(C)c1NC(=O)Cn1nc(C)c2sc3ccccc3c2c1=O	-9	x	0	-2	4
CC(=O)N1N=C(c2ccc(NS(=O)(=O)c3ccccc3)cc2)CC1c1ccco1 (stereo unspecified)	2	-8	-36*	0	0
O=C1C(Cl)=C(NCCc2ccccc2)C(=O)c2ccccc21	-13	-71*	x	x	x
Cc1nn(CC(=O)Nc2cc(F)ccc2F)c(=O)c2cccn12	-12	x	-1	-1	5
Cc1ccc(NC(=O)C2=C(c3ccccc3)S(=O)(=O)CCS2(=O)=O)cc1	-22	-71*	16	0	2
CCOC(=O)Cc1c(C)nc(N)[nH]c1=O	-6	-18	-31*	-2	3
CCOC(=O)c1ccc(NC(=S)NNC(C)(C)C)cc1	-13	-58*	-36*	-2	2
O=C(NCc1ccccc1)c1nc2ccccc2s1	-5	-4	-39*	-4	3
CC(C)C12CN3CC(C(C)C)(CN(C1)C3c1ccccc1)C2O (stereo unspecified)	-22	-84*	-6	-3	2
CCC1=NN(C(=O)CCc2ccccc2)C(O)(C(F)(F)F)C1 (stereo unspecified)	-2	u	-5	-1	2
Oc1[nH]c2ccccc2c1N=Nc1ccc(F)cc1	7	3	-9	-6	29
CC(C)COc1ccccc1C1CC(=O)Nc2cc3c(cc21)OCO3 (stereo unspecified)	-2	x	4	-1	26
